From the supplement of paper PMC8253809

Tests used:
Experiment in all cases: growth inhibition (% activity, log2 RLU normalised to DMSO / staurosporine); higher = more growth inhibition
Conditions in all cases: 33 µM
DIPGX29 = test system: DIPGX29 (H3.3 K27M diffuse intrinsic pontine glioma line)
In short: (§1)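 In triplicate, pHGG cell lines and H9-derived neural stem cells were treated for 7 days at 37 °C, 5% CO2 with approved drugs at a single final concentration of about 33 μM, added by pin tool. CellTiter-Glo luminescence, after log2 transformation, was normalised on each plate to % activity between solvent and positive control wells. Growth inhibition is reported as the median across replicates.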

DIPGX37 = test system: DIPGX37 (H3.3 K27M diffuse intrinsic pontine glioma line)
In short: as §1

DIPGX7 = test system: DIPGX7 (H3.3 K27M diffuse intrinsic pontine glioma line)
In short: as §1

DIPGX9 = test system: DIPGX9 (diffuse intrinsic pontine glioma line)
In short: as §1

HGGX39 = test system: HGGX39 (paediatric high-grade glioma line)
In short: as §1

HGGX6 = test system: HGGX6 (H3.3 G34R paediatric high-grade glioma line)
In short: as §1

HNSC = test system: HNSC
In short: as §1

SUDIPGIV = test system: SUDIPGIV (diffuse intrinsic pontine glioma line)
In short: as §1

SUDIPGVI = test system: SUDIPGVI (diffuse intrinsic pontine glioma line)
In short: as §1

SUDIPGXIII = test system: SUDIPGXIII (diffuse intrinsic pontine glioma line)
In short: as §1

SMILES	growth inhibition (DIPGX29)	growth inhibition (DIPGX37)	growth inhibition (DIPGX7)	growth inhibition (DIPGX9)	growth inhibition (HGGX39)	growth inhibition (HGGX6)	growth inhibition (HNSC)	growth inhibition (SUDIPGIV)	growth inhibition (SUDIPGVI)	growth inhibition (SUDIPGXIII)
CCC[C@H](NC(=O)[C@@H]1[C@H]2CCC[C@H]2CN1C(=O)[C@@H](NC(=O)[C@@H](NC(=O)c1cnccn1)C1CCCCC1)C(C)(C)C)C(=O)C(=O)NC1CC1	0.654%	1.66%	1.2%	1.41%	1.74%	2.24%	3.02%	0.139%	1.78%	-0.0315%
CCCCC(CC)CN=C(N)N=C(N)NCCCCCCNC(N)=NC(N)=NCC(CC)CCCC (stereo not given)	57.1%	60.6%	58.2%	57.3%	58.4%	59.5%	67.8%	59.4%	60.2%	69.8%
CCCC1O[C@@H]2C[C@H]3[C@@H]4CCC5=CC(=O)C=C[C@]5(C)[C@H]4[C@@H](O)C[C@]3(C)[C@]2(C(=O)CO)O1 (stereo not given in full)	2.07%	-0.133%	-1.11%	3.67%	3.05%	1.13%	-0.0191%	40.8%	-5.45%	18.8%
CC(C)c1nc(N(C)S(C)(=O)=O)nc(-c2ccc(F)cc2)c1C=CC(O)CC(O)CC(=O)O (stereo not given)	7.07%	-1.35%	16.7%	4.14%	24.4%	15.9%	73.3%	21.5%	-6.26%	17%
CCC(=O)O[C@]1(C(=O)SCF)[C@H](C)C[C@H]2[C@@H]3C[C@H](F)C4=CC(=O)C=C[C@]4(C)[C@@]3(F)[C@@H](O)C[C@@]21C	0.571%	2.49%	-1.29%	2.53%	0.688%	-0.734%	2.55%	-3.9%	-0.462%	1.22%
C=C[C@]1(C)C[C@@H](OC(=O)CS[C@@H]2C[C@H]3CC[C@@H](C2)N3C)[C@]2(C)[C@H](C)CC[C@]3(CCC(=O)[C@H]32)[C@@H](C)[C@@H]1O	4.15%	2.94%	3.25%	4.84%	11.9%	5.9%	7.78%	12%	5.01%	5.37%
O=C(O)[C@H](CC(=O)N1C[C@H]2CCCC[C@H]2C1)Cc1ccccc1	0.852%	-5.28%	0.289%	1.86%	1.09%	0.619%	1.48%	1.74%	1.16%	-1.34%
CC(=O)NS(=O)(=O)c1ccc(NC(=O)c2ccccc2C(=O)O)cc1	-1.87%	-0.137%	-3.14%	-1.16%	-2.19%	-0.75%	-2.78%	-2.4%	-1.59%	-0.151%
C=C1[C@H](CO)[C@@H](O)C[C@@H]1n1cnc2c(=O)[nH]c(N)nc21	-0.461%	0.828%	-0.963%	1.66%	0.038%	2.68%	0.984%	-0.629%	0.432%	2.42%
CC1(C)O[C@@H]2C[C@H]3[C@@H]4C[C@H](F)C5=CC(=O)C=C[C@]5(C)[C@@]4(F)[C@@H](O)C[C@]3(C)[C@]2(C(=O)CO)O1	5.9%	6.05%	2.96%	7.24%	5.97%	3.53%	1.69%	1.18%	3.97%	-0.393%
NC1CCN(c2c(F)cc3c(=O)c(C(=O)O)cn(C4CC4)c3c2Cl)C1 (stereo not given)	0.157%	-1.86%	1.13%	1.33%	2.79%	-0.611%	1.85%	-0.22%	1.99%	-0.254%
C[C@@H](O[C@H]1OCCN(Cc2nn(P(=O)(O)O)c(=O)[nH]2)[C@H]1c1ccc(F)cc1)c1cc(C(F)(F)F)cc(C(F)(F)F)c1	6.53%	2.67%	3.46%	4.01%	11.6%	5.75%	4.2%	16.2%	3.61%	11.4%
Clc1ccc(CCC(Cn2ccnc2)Sc2c(Cl)cccc2Cl)cc1 (stereo not given)	5.06%	1.97%	3.57%	4.57%	13.2%	10.2%	10.2%	13.5%	4.83%	11.4%
CCOc1nc2cccc(C(=O)OCc3oc(=O)oc3C)c2n1Cc1ccc(-c2ccccc2-c2noc(=O)[nH]2)cc1	0.179%	-1.86%	1.02%	0.141%	0.998%	-2.04%	16.6%	-1.36%	-4.87%	-1.75%
C[C@@H]1CC(=O)NN=C1c1ccc(NN=C(C#N)C#N)cc1	1.15%	-0.996%	1.39%	4.28%	4.26%	2.45%	5.57%	5.05%	1.51%	0.449%
O.O.O.O.O=C([O-])CC(O)(CC(=O)[O-])C(=O)[O-].[Li+].[Li+].[Li+]	1.75%	1.97%	1.43%	0.467%	-0.0466%	-1.34%	26.2%	0.611%	1.36%	-0.99%
CC=CC1=C(C(=O)O)N2C(=O)[C@@H](NC(=O)[C@H](N)c3ccc(O)cc3)[C@H]2SC1	-1.6%	0.508%	-0.595%	0.543%	-1.99%	1.84%	-1.83%	-0.89%	0.277%	-12.4%
O=C(NC[C@H]1CN(c2ccc(N3CCOCC3=O)cc2)C(=O)O1)c1ccc(Cl)s1	-0.891%	0.377%	-0.155%	-1.03%	0.0326%	0.545%	0.606%	3.01%	-0.593%	1.19%
CC[C@H](C)[C@H](N)C1=N[C@H](C(=O)N[C@@H](CC(C)C)C(=O)N[C@H](CCC(=O)O)C(=O)N[C@H](C(=O)N[C@H]2CCCCNC(=O)[C@H](CC(N)=O)NC(=O)[C@@H](CC(=O)O)NC(=O)[C@H](Cc3cnc[nH]3)NC(=O)[C@@H](Cc3ccccc3)NC(=O)[C@H]([C@@H](C)CC)NC(=O)[C@@H](CCCN)NC2=O)[C@@H](C)CC)CS1	0.716%	-3.59%	2.09%	-0.221%	2.77%	-1.08%	1.3%	0.589%	-1.54%	-1.26%
CC(=O)Oc1ccccc1C(=O)O	0.978%	2.47%	1.52%	1.57%	2.08%	4%	0.311%	-1.34%	2.68%	-16%
